Assay outcomes from PubChem.
In the library only some 8.5% were active in any assay of this set; here they are far more common.
KDM4E inh – qHTS Assay for Inhibitors of Human Jumonji Domain Containing 2E (JMJD2E); Lysine-specific demethylase 4E (Homo sapiens), B2RXH2; JMJD2E catalytic domain, FDH-coupled NADH fluorescence (FDH is formaldehyde dehydrogenase); Potency, µM (series often up to 57.1 µM), without a hit: at the top dose activity change, negative = inhibition, actives largely listed as inhibitors; 230,000 compounds, 1.6% hits;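 further: potency means the concentration at half of the fitted maximal effect; 0% = wells with enzyme and -100% = buffer wells without enzyme; nearly all actives have a fitted effect of over 50% in size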
Target sequence (B2RXH2 1-337 limits assumed): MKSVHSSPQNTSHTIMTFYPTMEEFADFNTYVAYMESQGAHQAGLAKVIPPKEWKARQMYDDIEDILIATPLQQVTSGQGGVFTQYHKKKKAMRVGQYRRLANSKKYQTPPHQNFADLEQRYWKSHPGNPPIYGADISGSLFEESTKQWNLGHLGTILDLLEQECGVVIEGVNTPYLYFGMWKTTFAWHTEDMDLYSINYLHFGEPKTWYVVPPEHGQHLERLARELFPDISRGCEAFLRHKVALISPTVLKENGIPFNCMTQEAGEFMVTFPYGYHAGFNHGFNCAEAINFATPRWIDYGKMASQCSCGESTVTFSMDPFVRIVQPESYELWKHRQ
NPSR antagonist – qHTS Assay for Antagonists of the Neuropeptide S Receptor: cAMP Signal Transduction. CHO-NPSR cells, cAMP TR-FRET, antagonist mode. 220,000 compounds, 1% hits. Potency, µM (series often up to 38.3 µM), for inactives: at the top dose activity change, negative = inhibition, most hits filed as inhibitors. AID 1461, 2008. Q6W5P4; active means well fitted curve in the direction sought with a large enough effect; inconclusive means small, poorly fitted or top-dose-only effect, or another doubt; inactive means no such curve, though single readings can be large; an effect the other way counts as inactive or inconclusive; further: potency means the concentration at half of the fitted maximal effect; nearly all actives have a fitted effect of over 50% in size
Target sequence (Q6W5P4 whole entry, looked up): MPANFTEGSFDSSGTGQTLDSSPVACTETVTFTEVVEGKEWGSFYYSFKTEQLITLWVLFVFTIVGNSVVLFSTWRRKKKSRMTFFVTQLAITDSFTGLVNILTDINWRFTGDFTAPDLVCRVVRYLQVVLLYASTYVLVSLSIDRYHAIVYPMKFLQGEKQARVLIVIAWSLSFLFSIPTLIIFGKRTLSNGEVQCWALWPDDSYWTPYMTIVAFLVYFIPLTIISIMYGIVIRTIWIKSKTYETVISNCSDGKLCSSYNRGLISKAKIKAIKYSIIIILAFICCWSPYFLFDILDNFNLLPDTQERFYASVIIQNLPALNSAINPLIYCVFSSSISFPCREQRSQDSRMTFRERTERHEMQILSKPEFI
GoLoco inh red – qHTS Assay for Inhibitors of RGS12 GoLoco Motif Activity (Red Fluorophore); Guanine nucleotide-binding protein G(i) subunit alpha-1 (Homo sapiens), P63096; Gai1:RGS12 GoLoco peptide FP, rhodamine, 10 min; Potency, µM (doses to about 61.6 µM), for inactives: at the top dose activity, negative = inhibition, actives largely listed as inhibitors; 230,000 compounds, 0.44% hits; active means well fitted inhibition curve with a large enough effect, not every such curve was filed as active; inactive means no such curve, though single readings can be large or run the other way; further: potency means the concentration at half of the fitted maximal effect; nearly all actives have a fitted effect of over 30% in size
Sfp inh – qHTS Assay for Inhibitors of Bacillus subtilis Sfp phosphopantetheinyl transferase (PPTase); 4'-phosphopantetheinyl transferase ffp (Bacillus subtilis), Q9F4F7; Biochemical Sfp PPTase activity, qHTS; Potency, µM, for the others: largest response in the series, negative = inhibition, actives largely listed as inhibitors; 310,000 compounds, 3.5% hits; active means well fitted curve in the direction sought with a large enough effect; inconclusive means small, poorly fitted or top-dose-only effect, or another doubt; inactive means no such curve, though single readings can be large; an effect the other way counts as inactive or inconclusive;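 further: the enzyme is Sfp with the accession as filed and its product quenches rhodamine fluorescence; potency means the concentration at half of the fitted maximal effect; 0% = enzyme reaction without inhibitor and -100% = no enzyme wells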
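Reaction rates are the 30-min fluorescence difference (ex 525, em 598 nm) in wells containing 15 nM Sfp, 5 uM rhodamine-CoA and 12.5 uM BHQ-2-YbbR at pH 7.6 with 10 mM MgCl2.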
FBPA coupling cs – qHTS Assay for Inhibitors of Fructose-1,6-bisphosphate Aldolase from Giardia Lamblia: Coupling assay counterscreen; coupling enzyme system counterscreen, AmpLite Red fluorescence; activity change, negative = inhibition, % at 58.2 µM, hits read low; 290,000 compounds, 0.67% hits; in the data active means activity change below about -30%
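Coupling enzymes only (glyceraldehyde-3-phosphate) + compound, at 57.5 uM final, 10 min RT; add substrate/coupling/AmpLite Red mix, 20 min RT; fluorescence ex 525/em 598 nm. Actives flag coupling-system interference.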
ALDH1A1 block – qHTS Assay for Inhibitors of Aldehyde Dehydrogenase 1 (ALDH1A1) | Aldehyde dehydrogenase 1A1 (Homo sapiens), P00352 | Purified ALDH1A1, NADH fluorescence, propionaldehyde substrate | Potency, µM (doses to about 75.3 µM), for the others: top-dose activity, negative = inhibition, actives largely listed as inhibitors | 220,000 compounds, 7.3% hits | AID 1030, 2008;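 further: potency means the concentration at half of the fitted maximal effect; plate controls were no enzyme wells and a reference inhibitor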
Starred values were filed as active, the others as inactive; ? = inconclusive; . = no result shown; [ ] = another dose, or the depositor's remark. Unless noted, the call rests on the fitted dose curve; in most records, active means well fitted inhibition curve with a large enough effect (not every such curve was filed as active); inconclusive means small, poorly fitted or top-dose-only effect, or another doubt; inactive means no such curve, though single readings can be large or run the other way. Unless noted, on the % scale 0 is the no-effect control and ±100 the full control effect.

SMILES	KDM4E inh	NPSR antagonist	GoLoco inh red	Sfp inh	FBPA coupling cs	ALDH1A1 block
O=C(CCCc1ccccc1)c1ccc2c(c1)OCCO2	-24%	-6%[46.1 µM]	-7%	-17%	3	?
COc1cc2c3nnc(-c4ccc(F)cc4)c-3cn(Cc3ccc(C)cc3)c2cc1OC	?	?	30%	-28%	-2	4.5µM*
Cc1ccc(NC(=O)CN2C(=O)N/C(=C/c3cc(C)n(-c4cccc(C(=O)O)c4)c3C)C2=O)cc1	?	5%	27%	?	3	?
CCC(C)NC(=O)C1CCC(=O)N(c2ccc3c(c2)OCO3)C1c1ccc(OC)cc1 (stereo not drawn)	-7%	-3%[46.1 µM]	-1%	7%	0	6.3µM*
CCOCCc1nnc(NC(=O)Cc2c(F)cccc2Cl)s1	-4%	4%	5%	9%	0	0%
CC(C)(C)OC(=O)NNC(=O)Nc1ccccc1C(F)(F)F	7%	2%	1%	1%	0	4%
CNC(=O)COC(=O)/C=C/c1cn(-c2ccccc2)nc1-c1ccc(C)o1	?	20%	-1%	50µM*	1	?
O=C1c2ccccc2C(=O)N1c1cccc(-c2nc3ccccc3o2)c1	0%	0%[46.1 µM]	-1%	7%	-1	5%
CCOC(=O)c1ccc(N2C(=O)CC(Sc3nc(C)cc(C)n3)C2=O)cc1 (stereo not drawn)	.	.	.	14%	2	.
CCOc1ccc(/C=C/C(=O)Nc2ccc(OC)cc2[N+](=O)[O-])cc1	3%	-7%[46.1 µM]	12%	2%	.	5%
CCN1CCN(c2ccc(NC(=O)COc3ccc([N+](=O)[O-])cc3)cc2)CC1	.	.	.	16%	.	.
COC(=O)CC1C(C)(C)C(=O)C2CC3=C(CC[C@]4(C)C3=CC(=O)OC4c3ccoc3)[C@@]1(C)C2=O (stereo partly drawn)	6%	.	3%	-4%	1	5%
c1ccc(CC2CCN(c3nnnn3-c3ccccc3)CC2)cc1	-1%	-22%[46.1 µM]	-2%	-12%	6	8.9µM*
NC(=O)C(=CNc1nc(-c2ccc(Cl)c(Cl)c2)cs1)C(N)=O	7.9µM*	-30%	-6%	22µM*	-18	.
C=CCNC(=O)c1oc2ccc(S(=O)(=O)N(CC)CC)cc2c1C	11%	-4%[46.1 µM]	76%	3%	5	20µM*
S=c1nc[nH]c2c1sc1nc(N3CCOCC3)c3c(c12)CCCC3	-86%	-39%	119%	8%	3	1.4µM*
O=[N+]([O-])c1ccc(C2Nc3cccc4cccc(c34)N2)cc1	-14%	-15%	-7%	22µM*	-16	?
O=C1CN(C(=O)COC(=O)c2ccc(N3CCCCCC3)c([N+](=O)[O-])c2)c2ccccc2N1	0%	-12%[46.1 µM]	.	1%	5	7.9µM*
Cc1cccc(/C=C2/Sc3ccc(C(=O)NCCN4CCCC4)cc3NC2=O)c1	.	.	.	?	1	.
N#C/C(=C(/O)CN1CCOCC1)c1nc(-c2ccccc2)cs1	-2%	-15%[46.1 µM]	10%	-21%	0	1%
C(=N\Nc1nc2ccccc2[nH]1)/C1CCCCC1	2%	-16%	12%	-13%	-2	2%
COC(=O)c1cccc(NC(=O)CCc2ccccc2)c1	-2%	19%	0%	0%	0	25µM*
O=C(Oc1coc(CSc2ncccn2)cc1=O)c1ccc(Br)o1	-6%	?	-7%	-12%	3	-5%
COc1ccc(N2C(=NC(=O)CCC3CCCC3)SC3CS(=O)(=O)CC32)cc1 (stereo not drawn)	.	.	.	6%	1	.
O=C(Nc1cccc(Oc2ccc3c(c2)C(=O)NC3=O)c1)c1cccs1	0%	12%	7%	22%	1	2%
SMILES	KDM4E inh	NPSR antagonist	GoLoco inh red	Sfp inh	FBPA coupling cs	ALDH1A1 block
CC(=O)NCCCS(=O)(=O)O	.	.	.	17%	.	.
COc1ccccc1-c1cncnc1NCCNC(C)=O	.	.	2%	79µM*	0	-1%
O=C1N(Cc2ccccc2F)c2ccccc2C12OCCCO2	5%	-2%[46.1 µM]	15%	7%	.	22µM*
CN(C)S(=O)(=O)c1ccc(C(=O)Nc2ccc(CCC(=O)N3CCCC3)cc2)cc1	4%	4%[46.1 µM]	11%	4%	-3	22µM*
CCC1(C)NC(=O)N(/N=C/c2cc(OC)c(O)c(OC)c2)C1=O (stereo not drawn)	-26%	11%	4%	-6%	-1	10µM*
CC(=O)N1CCN(C(=O)CSc2nnc(C)n2-c2ccccc2)CC1	.	.	.	4%	3	.
O=[N+]([O-])c1ccc(SCCc2ccncc2)cc1	4%	11%	7%	50µM*	1	7.9µM*
FC(F)(F)Oc1ccc(Nc2nc(N3CCOCC3)nc(N3CCOCC3)n2)cc1	.	.	.	-1%	.	.
COc1cc(OC)c(OC)cc1CCC(C)NC(=O)Cc1ccccc1 (stereo not drawn)	.	.	.	5%	1	.
O=C(O)COc1ccc(/C=C2\SC(=Nc3ccccc3)N(c3ccccc3)C2=O)cc1	2%	-23%	3%	5%	7	18µM*
COc1ccc(C(C)=O)cc1COc1ccccc1[N+](=O)[O-]	3%	-10%	-4%	5%	1	3.2µM*
COc1cc2cc(C(=O)N3CCN(Cc4ccc5c(c4)OCO5)CC3)c(=O)oc2cc1OC	?	-8%	5%	12%	6	.
CC(=O)c1sc(NC(=O)COc2ccc(Cl)cc2Cl)nc1C	2%	?	21%	14%	2	11µM*
COc1ccccc1-c1nc(Nc2ccncc2)c2ccccc2n1	.	.	8%	-17%	-1	?
CCN1CCCC1Cn1c(-c2ccccc2)nc2c(N3CCOCC3)nc(C)nc21 (stereo not drawn)	?	.	-3%	22%	3	?
CC(=O)c1cccc(NC(=O)CN2CCc3cc4c(cc3C2C)OCCCO4)c1 (stereo not drawn)	.	.	.	-4%	1	.
O=C(CSc1ccccc1C(=O)O)NCc1ccco1	4%	1%[46.1 µM]	-3%	17%	1	4%
CCOC(=O)CN1C(=O)/C(=C/c2c(F)cccc2Cl)Oc2ccccc21	.	.	.	-1%	-3	.
